# Screening data as filed in PubChem BioAssay.
# An excerpt weighted towards active compounds, which were near 7% of everything screened.
# ADAM17 inh: ADAM17 inhibitors, primary screen, biochemical, QFRET. Disintegrin and metalloproteinase domain-containing protein 17 (Homo sapiens), P78536. recombinant ADAM17, EDANS/DABCYL FRET peptide cleavage. inhibition, % at 6.95 µM. 0.83% of 370,000 active. AID 720648, 2013;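 active means inhibition above the mean of compounds lying between control limits plus 3 SD, set per campaign, cut at about 8.5% in these data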
# proKLK7 act: proKLK7 zymogen activators, primary screen, biochemical, fluorescence intensity; Kallikrein-7 (Homo sapiens), P49862; purified proKLK7, EDANS-DABCYL substrate fluorescence; 100% is mature enzyme control, 0% vehicle; activation, % at 7 µM; 0.9% of 370,000 active; AID 652039, 2013;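 active means activation above the mean of all tested compounds plus 3 SD, computed per campaign excluding outliers beyond control limits, cut at about 13% in these data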
# GRIN3A LBD mod: binders of NR3A ligand-binding domain, primary screen, biophysical, differential scanning fluorimetry, uHTS. Glutamate receptor ionotropic, NMDA 3A (GRIN3A) ligand-binding domain. NR3A LBD differential scanning fluorimetry, Tm shift; 0% = protein alone, 100% = glycine-bound protein. Tm shift relative to glycine control, % at 25 µM. 2.5% of 340,000 active. AID 1259313, 2017;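 active means melting temperature shift of at least 10% of the positive control shift, at one fixed dose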
# ADAM10 inh: human ADAM10 inhibitors, primary screen, biochemical, QFRET, HTS; recombinant ADAM10, EDANS/DABCYL FRET peptide cleavage, 3 h; inhibition, % at 7 µM; 0.62% of 370,000 active; AID 720582, 2013;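 active means inhibition above a per-campaign cutoff equal to the mean of compounds falling between control-based bounds plus 3 SD, cut at about 20% in these data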
# rCAG RNA binder: binders of r(CAG) RNA repeats, primary screen, biochemical, fluorescence; r(CAG) RNA repeat, TO-PRO-1 dye displacement fluorescence; 1.3% of 370,000 active; AID 651821, 2012; inhibition, % at 3 µM;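 active means inhibition above the plate cutoff, the mean of all test compounds on that plate plus 3 SD, cut at about 35% in these data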;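 further: higher means more dye released from RNA so lower well fluorescence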
# AHR activator: AHR activators, primary screen, cell-based, luminescence, luciferase reporter, human | activation, % at 5 µM | 2.5% of 320,000 active | AHR-responsive luciferase reporter cells | AID 2796, 2010; in the data active means activation above about 47%
# Target sequence (P35869 whole entry, looked up): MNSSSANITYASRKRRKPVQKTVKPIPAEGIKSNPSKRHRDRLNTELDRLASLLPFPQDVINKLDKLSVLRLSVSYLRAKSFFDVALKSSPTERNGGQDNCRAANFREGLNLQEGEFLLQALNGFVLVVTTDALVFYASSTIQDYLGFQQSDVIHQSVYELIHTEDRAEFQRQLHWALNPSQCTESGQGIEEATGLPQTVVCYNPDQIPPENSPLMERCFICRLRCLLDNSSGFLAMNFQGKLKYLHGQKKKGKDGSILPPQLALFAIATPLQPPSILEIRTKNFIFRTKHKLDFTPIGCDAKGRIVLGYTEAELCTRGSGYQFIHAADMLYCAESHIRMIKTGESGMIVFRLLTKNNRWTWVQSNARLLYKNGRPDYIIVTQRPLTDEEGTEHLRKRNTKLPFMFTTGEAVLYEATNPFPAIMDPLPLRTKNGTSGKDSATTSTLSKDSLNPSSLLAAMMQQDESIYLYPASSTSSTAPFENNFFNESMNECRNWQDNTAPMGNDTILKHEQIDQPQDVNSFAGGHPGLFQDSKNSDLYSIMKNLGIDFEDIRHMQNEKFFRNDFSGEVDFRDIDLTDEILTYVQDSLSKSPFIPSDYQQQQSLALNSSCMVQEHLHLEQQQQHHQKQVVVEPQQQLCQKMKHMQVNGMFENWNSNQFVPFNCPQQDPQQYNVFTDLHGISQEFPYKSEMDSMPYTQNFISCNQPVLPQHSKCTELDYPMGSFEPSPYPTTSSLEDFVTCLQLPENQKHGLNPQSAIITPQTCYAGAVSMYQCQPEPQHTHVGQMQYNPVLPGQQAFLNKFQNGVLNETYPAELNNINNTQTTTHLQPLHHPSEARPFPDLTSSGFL
# Numbers stand for hits; 0 = inactive; - = no result shown.
SMILES,ADAM17 inh,proKLK7 act,GRIN3A LBD mod,ADAM10 inh,rCAG RNA binder,AHR activator
Cc1ccc2nc(-c3ccc(NS(=O)(=O)c4ccccc4)cc3)sc2c1,0,0,28,0,0,0
Cc1noc(NS(=O)(=O)c2ccc(N/C=C\C(=O)c3ccncc3)cc2)c1C,0,0,0,0,0,0
O=C(CCn1c(=S)[nH]c2ccccc2c1=O)NCCSCc1ccccc1,0,0,0,0,0,0
C[C@H]1CN([C@@H](C)CO)C(=O)c2cccc(NC(=O)Nc3ccc(C(F)(F)F)cc3)c2O[C@@H]1CN(C)Cc1ccc(Cl)c(Cl)c1,0,0,12,0,0,0
Cc1cc(C)n(-c2ccc(C(=O)Nc3cccc([N+](=O)[O-])c3)cc2)n1,0,0,19,0,0,0
COc1cc2c(cc1NC(=O)COC(=O)CNS(=O)(=O)c1ccc(C)cc1)oc1ccccc12,0,0,0,0,0,0
COc1nc(-c2ccccc2)cc(-c2ccccc2)n1,0,0,0,0,0,63.2
c1ccc2c(N3CCCCC3)nc(N3CCCC3)nc2c1,0,0,0,0,0,0
Cc1ccc(S(=O)(=O)N2C[C@H]3n4c(=O)ccc(=O)n4C[C@H](OC(=O)NCc4ccccc4)[C@@]3(O)C2)cc1,0,0,-,0,0,-
Cc1ccc(-c2nc(-c3nccc4ccccc34)oc2-c2ccccc2)cc1,0,0,11,0,0,0
CC(C)N=Cc1c(O)[nH]c2ccccc12,0,0,0,0,0,0
CCn1c(SCC(=O)N(C)c2ccccc2)nc2c([nH]c3ccccc32)c1=O,0,0,0,0,0,71.9
CSc1ccc(/C=N/NC(=O)c2cc(O)cc(O)c2)cc1,0,0,13,0,0,0
Cc1cc(CCNC=O)c(C)c2c1oc1ccccc12,0,0,12.6,0,0,-
N=C(N)c1ccc(Cl)cc1,0,0,0,0,0,52
COc1ccc(O)c(-c2c(-c3ccc(Cl)cc3)n[nH]c2C)c1,0,0,0,0,0,0
c1ccc(-c2ccc3ccccc3n2)cc1,0,0,32,0,0,0
COc1cc(O)c(C(CC(=O)N2CC(C)OC(C)C2)c2ccc3c(c2)OCO3)c(OC)c1 (stereo not drawn),0,-,-,0,-,-
COc1ccc(S(=O)(=O)N2CCCCCC2)cc1C(=O)Nc1cccc(C)n1,0,0,23.2,0,0,0
Fc1ccc(OCc2nc(-c3ccc(Br)o3)no2)c(F)c1,0,0,0,0,0,0
COc1cccc(/C=N/NC(=O)CC2C(=O)NN=C2C)c1OC (stereo not drawn),0,0,0,0,0,0
CCOC(=O)c1c(NC(=O)C(C)OC(=O)c2ccc(NC(=O)CC#N)cc2)sc2c1CCCC2 (stereo not drawn),0,0,12,0,0,0
COC1=C[C@H](C(=O)NCCOC(C)=O)[C@H](C)[C@@H](c2ccccc2)CC1=O,0,0,-,0,0,-
O=C(NCCc1ccccn1)/C(=C/c1ccco1)NC(=O)c1ccccc1,0,0,0,0,0,0
Cc1cc(C)n(C(C)CC(=O)Nc2ccc(-c3ccno3)cc2)n1 (stereo not drawn),0,0,0,0,0,0
SMILES,ADAM17 inh,proKLK7 act,GRIN3A LBD mod,ADAM10 inh,rCAG RNA binder,AHR activator
Cc1ccc(/C=N/NC(=O)c2c[nH]c3ccccc23)o1,-,-,16.9,-,-,71.8
Cc1ccc(NC(=O)Nc2cc(S(C)(=O)=O)ccc2Cl)cc1,0,0,0,0,0,47
Cc1ccccc1C(=O)N[C@@H](CC(C)C)C(=O)N1CCC[C@H]1C(=O)NCc1ccccc1,0,0,-,0,0,-
Cc1cc(C(=O)N/N=C/c2c(C)n(C)c3ccccc23)n[nH]1,0,0,0,0,0,77
COc1ccc(-c2csc(-n3ncc(-c4ccccn4)c3N)n2)cc1,0,0,0,0,0,0
COc1ccccc1NC(=S)OC1CCC12CCC(c1ccccc1)CC2 (stereo not drawn),0,0,-,0,0,-
CCS(=O)(=O)c1ccc(N=Nc2ccc(O)c3ncccc23)c(OC)c1,0,0,0,0,0,-
O=S(=O)(CC1NCc2cc(F)ccc21)NCc1ccc(F)cc1 (stereo not drawn),0,0,-,0,0,-
